Data from PubChem BioAssay AID504437 (Emory University Molecular Libraries Screening Center, 2011).
The whole screen tested about 2,100 compounds, of which about 940 (45%) were called active.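 Rule for the calls: active = mean of three repeat readings of reporter signal inhibition above a set limit (cut at about 70% in these data); inactive = the rest.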 So high a share suggests a set chosen from earlier hits. Only a selection was taken, and actives are over-represented in it overall.

Assay: CHOP promoter reporter blockers, replicate testing – cell-based, confirmation (AID 504437);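 note: 0% = tunicamycin plus vehicle and 100% = wells lacking tunicamycin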
Conditions: CHO-CHOP promoter luciferase reporter, tunicamycin-induced, luminescence; at 10 µM; stronger effect = higher value
For `O=C(CSC1c2ccccc2-c2ccccc21)N/N=C/c1ccccc1`, the inhibition was 70.5% (active).
With `CCCCCCN=C(CC)c1c(O)n(CCCC)c(=O)[nH]c1=O` the inhibition was 118% (active).
